We go through ten molecules from PubChem BioAssay.

Each structure is given as a SMILES string. Results filed as inconclusive are left out. Active and inactive are the calls of the source. Unless noted, how the calls were made is not given here.

By inhibition is commonly meant the relative decrease from the control value, in per cent. By remaining activity is commonly meant the signal under treatment as a percentage of the control signal. As usually defined, the AC50 is the midpoint of the concentration-response curve, whichever way the signal moves.

Assay [1] is described as follows: viability loss in pontine glioma line – cell-based, SU-DIPG-XXV, MIPE5.0, CellTiter-Glo, qHTS, dose response (AID 1347065; cut-off not given, nearly all actives have AC50 up to about 26 µM;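 further: cells exposed to compound for 48 hours before ATP readout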). The settings on record: CellTiter-Glo ATP luminescence. (In general: Cellular ATP, detected with luciferase, serves as a proxy for viable cell number.)
Assay [2] addresses NAD(+) hydrolase SARM1 (Homo sapiens) (UniProt Q6SZW1). In words: blocking NAD cleavage by SARM1 SAM-TIR – cell lysate, NAD-Glo luminescence (AID 1508614;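 active means compound whose remaining NAD level is above about 45 nM, limit read from the data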). The settings on record: SAM-TIR HEK293T lysate NADase, at 1 µM, stronger effect = higher value.
Assay [3] can be described thus: growth inhibition, single agent or in combination, cell-based, chromothripsis tumors, cisplatin or BGB combos (AID 1671449; in the data active means inhibition above about 80%;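 further: cells exposed for 96 hours; 0% = vehicle DMSO and 100% = killing by high DMSO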). The following applies: LFS_MB_P medulloblastoma cells.
A short description of assay [4]: growth inhibition, single agent and combos, cell-based, chromothripsis tumors, cisplatin or BGB combos (AID 1671450; in the data active means inhibition above about 80%;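 further: cells exposed to compound for four days; 0% = vehicle DMSO and 100% = cell killing by high DMSO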). The following applies: HDN33 neuroblastoma cells, stronger effect = higher value.
Assay [5] in a line: growth inhibition, single agents and combos, LFS_MB_1R, cell-based, cisplatin or BGB combos, synergistic combos for chromothripsis tumors (AID 1671452; in the data active means inhibition above about 80%;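 further: cells exposed for 96 hours before readout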). The following applies: LFS_MB_1R medulloblastoma cells, stronger effect = higher value.
Assay [6] can be described thus: growth inhibition, single agents and combos, HTB85, cell-based, BGB or cisplatin IC20 combos, synergistic combos for chromothripsis tumors (AID 1671453; in the data active means inhibition above about 80%;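 further: cells exposed for 96 hours before readout; 0% = vehicle DMSO and 100% = high DMSO killing control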). The settings on record: HTB85 osteosarcoma cells, drug combinations, stronger effect = higher value.
Assay [7] in a line: growth inhibition, MDA-MB-436, cell-based, BGB or cisplatin combos, synergistic combos for chromothripsis tumors (AID 1671458).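 Further: cells exposed for 96 hours; 0% = vehicle DMSO and 100% = killing by high DMSO.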 The following applies: MDA-MB-436 breast carcinoma growth inhibition, drug combinations, stronger effect = higher value.
The nature of assay [8]: BT084 cell growth, single and combined drugs, ICGC_MB145, cisplatin and BGB IC40 combos (AID 1671461; in the data active means inhibition above about 80%;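 further: cells exposed to drugs for 96 hours; 0% = vehicle DMSO and 100% = high DMSO full killing control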). The settings on record: BT084 medulloblastoma cells, drug combinations, stronger effect = higher value.
Assay [9] in a line: RCMB18 cell growth, single agent and combined, cisplatin and BGB IC40 combos (AID 1671462; in the data active means inhibition above about 80%;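 further: cells exposed to compound for four days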). The following applies: RCMB18 medulloblastoma cells, stronger effect = higher value.
The nature of assay [10]: CRL1545 cell growth, single agent and combined, cisplatin and BGB IC20 combos (AID 1671464; in the data active means inhibition above about 80%;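 further: cells exposed to compound for 96 hours before readout; 0% = vehicle DMSO and 100% = high DMSO killing control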). The following applies: CRL1545 osteosarcoma cells, stronger effect = higher value.
Assay [11] is described as follows: compounds altering circadian rhythm period length – cell-based, LOPAC library, luminescence reporter (AID 2774).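 Further: values are relative to mean of DMSO wells on each plate.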 The settings on record: circadian reporter cells, at 7 µM, actives lie on both sides.
The test system of assay [12] is Hepatitis C virus NS3 helicase. The assay can be described thus: blockers of NS3h binding to ssDNA – biochemical, fluorescence polarization, LOPAC1280 library, primary screen (AID 687035; in the data active means inhibition above about 37%). The settings on record: Purified HCV NS3 helicase, Cy5-dT15 ssDNA binding fluorescence polarization; stronger effect = higher value; concentration not given here.
Assay [13] is described as follows: compounds altering Cy5-DNA-NS3h complex signal – biochemical, LOPAC1280, artefact control for HCV NS3 helicase inhibitor project (AID 687037). The settings on record: Cy5-DNA-NS3h complex fluorescence interference counterscreen.
The test system of assay [14] is Aerobactin synthetase IucA (Klebsiella pneumoniae). The assay can be described thus: inhibition of K. pneumoniae IucA enzyme – biochemical, Tocris library, absorbance (AID 1345561).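 Further: 100% = enzyme without compound and 0% = no enzyme.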 The settings on record: purified IucA enzyme assay, absorbance (OD) read-out; stronger effect = lower value;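 tested at 8 µM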.
The nature of assay [15]: blockers of cellular phospholipid synthesis – cell-based, LOPAC library, screen 4, primary screen (AID 1347384). The following applies: animal cells, phospholipid biosynthesis inhibition screen; at 10 µM.
Assay [16] can be described thus: viability loss in pontine glioma line – cell-based, SU-DIPG-XIII, MIPE5.0, CellTiter-Glo, qHTS, dose response (AID 1347064; cut-off not given, nearly all actives have AC50 up to about 23 µM;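 on AC50: cells exposed to compound for 48 hours before the viability read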). The settings on record: CellTiter-Glo ATP luminescence.
A short description of assay [17]: GFP-Q80 aggregate reduction, neuronal-like cells, cell-based, NGF-treated PC12, GFPQ80 (AID 1614).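 Further: lower means fewer inclusions and 0 means no inclusions at all.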 The settings on record: PC12 NGF-treated GFP-polyQ80 inclusion reduction.
Assay [18] can be described thus: compounds altering viability of human ES cells (AID 493140).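 Further: cells exposed to compounds for four days before counting.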 The following applies: human embryonic stem cell survival screen; stronger effect = higher value.
Assay [19] can be described thus: growth inhibition of DIPG cells – cell-based, MIPE4.0 library, CellTiter-Glo luminescence, qHTS (AID 1347066; cut-off not given, nearly all actives have AC50 up to about 30 µM;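 further: cells exposed to compound for 48 hours before readout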). The settings on record: SU-DIPG-VI viability, CellTiter-Glo ATP luminescence.
Assay [20] is described as follows: growth inhibition of DIPG cells – cell-based, MIPE5.0 library, qHTS (AID 1347068; cut-off not given, nearly all actives have IC50 up to about 30 µM). The following applies: SU-DIPG-XXV viability. On the technique in general: qHTS replaces the single test concentration by a dilution series.
[21] abbreviates: measured here: combination with BGB IC40, at 0.05 µM.
[22] abbreviates: measured here: with BGB IC20 combination, at 0.5 µM.
Setting [23] is: measured here: with cisplatin IC20 combination, at 0.5 µM.
Where [24] appears, read: measured here: combination with cisplatin, at 0.5 µM.

Sequence of NAD(+) hydrolase SARM1 (Homo sapiens) (Q6SZW1 whole entry, looked up): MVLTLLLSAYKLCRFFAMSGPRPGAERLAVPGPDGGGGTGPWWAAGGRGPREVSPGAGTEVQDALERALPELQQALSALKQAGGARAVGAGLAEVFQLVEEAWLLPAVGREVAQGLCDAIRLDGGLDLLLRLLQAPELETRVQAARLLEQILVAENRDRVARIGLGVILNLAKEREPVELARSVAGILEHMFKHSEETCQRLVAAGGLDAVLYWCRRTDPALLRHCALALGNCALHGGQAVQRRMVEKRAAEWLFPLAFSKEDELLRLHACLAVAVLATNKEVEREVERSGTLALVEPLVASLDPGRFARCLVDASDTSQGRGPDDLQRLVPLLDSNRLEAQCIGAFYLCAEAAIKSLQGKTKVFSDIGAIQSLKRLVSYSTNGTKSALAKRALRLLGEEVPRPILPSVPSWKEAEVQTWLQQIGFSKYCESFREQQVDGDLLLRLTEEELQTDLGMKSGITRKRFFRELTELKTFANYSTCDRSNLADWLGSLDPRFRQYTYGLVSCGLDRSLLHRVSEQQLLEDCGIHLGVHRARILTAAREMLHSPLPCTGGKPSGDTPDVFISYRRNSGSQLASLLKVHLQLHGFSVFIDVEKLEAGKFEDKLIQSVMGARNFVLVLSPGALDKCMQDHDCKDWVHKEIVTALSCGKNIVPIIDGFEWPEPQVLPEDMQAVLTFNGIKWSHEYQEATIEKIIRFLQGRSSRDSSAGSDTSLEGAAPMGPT

As to `N=c1ccn2c(n1)O[C@H]1[C@H](O)[C@@H](CO)O[C@H]12`, the call in assay [1] was inactive. Moreover, the remaining NAD in [2] was 10 nM (inactive). In addition, the inhibition in assay [3] (at 0.5 µM, stronger effect = higher value) is -28.5% (inactive); in [3] (measured here: combination with BGB IC20, at 0.005 µM), -22.6%; in assay [3] (measured here: combination with BGB IC40, at 0.005 µM), -23.7%; in assay [3] (setting [21]), -32.2%; in assay [3] (measured here: combination with cisplatin, at 0.5 µM, stronger effect = higher value), -58.3%; in assay [3] (measured here: combination with cisplatin, at 5 µM, stronger effect = higher value), 86.6%. The inhibition is 85.1% in [4] (BGB combo, at 5 µM); 76.6% (inactive) in assay [4] (at 0.5 µM); 80.9% in assay [4] (cisplatin combo, at 5 µM); 82.4% in assay [4] (setting [22]); 69.1% in [4] (setting [23]); 81.4% in assay [4] (single agent, at 5 µM). The inhibition in assay [5] (at 0.5 µM) is -7.06% (inactive); in assay [5] (setting [21]), -18.8%; in assay [5] (setting [24]) it was 43.5%; in [5] (measured here: combination with cisplatin, at 5 µM), 68.2%; in assay [6] (at 0.5 µM), 32.7% (inactive); in [6] (measured here: with BGB IC20, at 0.5 µM) it was 1.49%. The inhibition is 23.6% in assay [6] (measured here: with BGB IC20, at 5 µM); 44.8% in assay [6] (measured here: with cisplatin IC20, at 0.5 µM); 50.9% in [6] (measured here: with cisplatin IC20, at 5 µM); 64.3% in assay [6] (single agent, at 5 µM); 14% (inactive) in assay [7] (at 0.5 µM); 5.47% in [7] (measured here: BGB combination, at 0.5 µM). Besides, the inhibition is 33.7% in [7] (measured here: BGB combination, at 5 µM); 0.616% in assay [7] (measured here: cisplatin combination, at 0.5 µM); 57.3% in assay [7] (measured here: cisplatin combination, at 5 µM); -29.7% (inactive) in assay [8] (at 0.5 µM); 2.2% in [8] (cisplatin combination, at 0.5 µM); 58.5% in assay [8] (cisplatin combination, at 5 µM). In addition, the inhibition in assay [8] (measured here: BGB IC40 combination 0.05 uM, at 0.05 µM) is -14%; in assay [8] (single agent, at 5 µM), -28.9%; in assay [9] (at 0.5 µM), -18% (inactive); in assay [9] (cisplatin combo, at 5 µM), 61%; in assay [9] (measured here: BGB IC40 combination, at 0.05 µM), -21.5%; in [9] (setting [24]) it was 11.8%. The inhibition was -26.3% in [9] (single agent, at 5 µM); -32.9% (inactive) in assay [10] (at 0.5 µM); -44.9% in [10] (setting [22]); -29.7% in [10] (setting [23]); -73.2% in [10] (single agent, at 0.05 µM); 23.2% in [10] (single agent, at 5 µM).

Consider `O=C(O)C1=CCCNC1`, for which the period change in assay [11] is 0.125 h (inactive). The inhibition in assay [12] was -3% (inactive). Besides, in [13], the fluorescence ratio (interference) was 1 (inactive). Further, the remaining activity in [14] was 107% (inactive). Also, in [15], the outcome was inactive.

For the molecule `CC[C@@]1(O)C[C@H](O[C@H]2C[C@H](N(C)C)[C@H](O[C@H]3C[C@H](O)[C@H](O[C@H]4CCC(=O)[C@H](C)O4)[C@H](C)O3)[C@H](C)O2)c2c(cc3c(c2O)C(=O)c2c(O)cccc2C3=O)[C@H]1C(=O)OC`, the AC50 is 16.6 µM (active) in [16] and 14.8 µM (active) in [1].

On to `CCCn1c(=O)c2[nH]c(C3CCCC3)nc2n(CCC)c1=O`, for which the inclusion score in assay [17] came out at 2. The period change in assay [11] is -0.025 h (inactive). The inhibition in [12] was 0% (inactive). For the same molecule, the fluorescence ratio (interference) in assay [13] was 1 (inactive). For the same molecule, the remaining activity in assay [14] was 119% (inactive). Also, the molecule was called inactive in [15].

Turning to `C[C@H]1C[C@H]2[C@@H]3CCC4=CC(=O)C=C[C@]4(C)[C@@]3(F)[C@@H](O)C[C@]2(C)[C@@]1(O)C(=O)CO`, the survival in assay [18] was 9.67 (inactive). In assay [19], the molecule was called inactive. Besides, in assay [2], the remaining NAD was 10 nM (inactive).

`O=C(O)Cc1nn(Cc2ccc(Br)cc2F)c(=O)c2ccccc12`: the remaining activity in assay [14] is 92.7% (inactive).

Take `Nc1ccn([C@@H]2O[C@H](CO)[C@@H](O)[C@H]2O)c(=O)n1`: the call in assay [16], in assay [1], in assay [19] and in [20] was inactive.

On to `C[C@@]12C[C@@]3(O)O[C@@H](O1)[C@]1(COC(=O)c4ccccc4)[C@H]3C[C@@]12O[C@@H]1O[C@H](CO)[C@@H](O)[C@H](O)[C@H]1O`, for which the molecule was called inactive in [19].

As for `COC1=C(OC)C(=O)C(C/C=C(\C)CC/C=C(\C)CC/C=C(\C)CC/C=C(\C)CC/C=C(\C)CC/C=C(\C)CC/C=C(\C)CC/C=C(\C)CC/C=C(\C)CCC=C(C)C)=C(C)C1=O`, in assay [19], the outcome was inactive.

`O=C(O)C1=CCNCC1` gave an inclusion score in assay [17] of 2. Moreover, the period change in assay [11] is 0.375 h (inactive). In addition, the inhibition in [12] is -3% (inactive). For the same molecule, the fluorescence ratio (interference) in assay [13] was 1 (inactive). Moreover, the remaining activity in assay [14] is 102% (inactive). Moreover, the molecule was called inactive in [15].
